Shown are actives, neighbours in structure and some others; about 1.6% of the full set was active somewhere.
LYPLA2 inh: blocks human lysophospholipase 2, a PME1 counter-screen; recombinant LYPLA2, FP-Rh probe fluorescence polarization; inhibition, % at 5.9 µM; 320,000 tested, 0.38% active; AID 2177;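 active = inhibition above the screen-wide mean plus 3 SD, limit set per campaign, cut at about 26% in these data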;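 note: 0% = LYPLA2 with DMSO and 100% = wells lacking LYPLA2 enzyme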
Target sequence (O95372 whole entry, looked up): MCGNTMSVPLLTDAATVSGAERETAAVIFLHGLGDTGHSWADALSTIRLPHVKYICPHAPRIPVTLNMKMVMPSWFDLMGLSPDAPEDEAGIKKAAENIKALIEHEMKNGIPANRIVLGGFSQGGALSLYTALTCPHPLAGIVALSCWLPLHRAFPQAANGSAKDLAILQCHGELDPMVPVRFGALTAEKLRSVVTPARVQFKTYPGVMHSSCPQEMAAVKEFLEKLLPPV
Fam108B counter: blocks mouse Fam108B hydrolase in RBBP9 counter-screen; recombinant Fam108B, FP-Rh probe fluorescence polarization; inhibition, % at 9.51 µM; 300,000 tested, 0.33% active; AID 1947;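 active = inhibition above the screen mean inhibition plus 3 SD, computed separately per campaign, cut at about 18% in these data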;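 note: inhibitors lower polarization as less probe binds the enzyme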
PME-1 primary: blocks human protein phosphatase methylesterase 1; Q9Y570; 320,000 tested, 0.53% active; AID 2130; inhibition, % at 5.9 µM; recombinant PME-1, FP-Rh probe fluorescence polarization;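 active = inhibition above the campaign mean of all compounds plus 3 SD, cut at about 26% in these data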;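 note: competitive labeling of PME-1 active site by serine hydrolase directed probe; 0% = PME-1 with DMSO and 100% = wells lacking PME-1 enzyme; inhibitors block probe labeling so polarization falls and inhibition rises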
Target sequence (Q9Y570 whole entry, looked up): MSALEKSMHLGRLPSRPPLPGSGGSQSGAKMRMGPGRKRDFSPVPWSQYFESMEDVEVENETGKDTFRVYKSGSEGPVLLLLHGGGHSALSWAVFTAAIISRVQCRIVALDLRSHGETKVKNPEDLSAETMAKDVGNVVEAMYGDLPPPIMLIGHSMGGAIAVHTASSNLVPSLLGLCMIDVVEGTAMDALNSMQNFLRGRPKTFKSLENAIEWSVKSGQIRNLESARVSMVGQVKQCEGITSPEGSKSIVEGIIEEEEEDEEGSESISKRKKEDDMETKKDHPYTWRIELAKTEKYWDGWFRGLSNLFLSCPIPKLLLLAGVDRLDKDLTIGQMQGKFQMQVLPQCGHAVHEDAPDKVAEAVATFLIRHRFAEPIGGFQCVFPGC
PREPL inh: inhibits the human prolyl oligopeptidase-like enzyme; recombinant PREPL, fluorescence polarization activity-based probe; inhibition, % at 5.96 µM; 320,000 tested, 0.68% active; in the data active = inhibition above about 43%;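 note: 0% = enzyme with DMSO and 100% = wells lacking enzyme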
LYPLA1 counter: LYPLA1 (human) inhibition in PME1 counter-screen | O75608 | recombinant LYPLA1, FP-Rh probe fluorescence polarization | inhibition, % at 5.9 µM | 320,000 tested, 0.16% active;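 active = inhibition above the mean of all tested compounds plus 3 SD, set per campaign, cut at about 14% in these data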;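 note: inhibitors block serine hydrolase probe labeling of LYPLA1 so polarization falls; 0% = enzyme with DMSO and 100% = wells lacking LYPLA1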
MEX-5 binding: C. elegans MEX-5 TCR-2 RNA binding activity; MEX-5/FITC-TCR2 RNA binding, fluorescence polarization; stronger effect = lower value; activity score (negative = inhibition of binding), % at 10 µM; AID 1832; 300,000 tested, 0.38% active; Q9XUB2;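 active = inhibition past about -25% in most replicates, and total fluorescence under double the plate's negative control median, limit read from the data; inconclusive = replicates evenly split on the limit, or fluorescence at least double controls; inactive = too little inhibition in most replicates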;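 note: 0% = DMSO and -100% = 5 µM competing unlabeled TCR2 RNA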
Fam108b inh conf: Fam108b (mouse) hydrolase inhibition, confirmation assay. shares compounds with Fam108B counter. recombinant Fam108b, FP-Rh probe fluorescence polarization. inhibition, % at 9.51 µM. 930 tested, 44% active. AID 1978;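 active = inhibition above a limit from the primary screen, the mean over all compounds plus 3 SD, cut at about 19% in these data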;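 note: 0% = median of active Fam108b wells and 100% = catalytically dead S170A mutant; inhibitors free the probe so polarization falls as inhibition rises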
Fam108b inh: mouse ABHD17B inhibition; shares compounds with Fam108B counter; recombinant Fam108b, gel-based ABPP, fluorophosphonate probe; inhibition, % at 20 µM; 260 tested, 44% active; AID 588649; in the data active = inhibition above about 40%
An asterisk follows results filed as active; ? = inconclusive; . = not tested or not shown.

SMILES | LYPLA2 inh | Fam108B counter | PME-1 primary | PREPL inh | LYPLA1 counter | MEX-5 binding | others
CCCCn1c(O)c(/C=N/NC(=O)c2ccncc2)c(=O)[nH]c1=S | -46 | -23 | -35 | 2 | -21 | 5
O=C(CN1CC=C(c2ccccc2)CC1)NC(=O)NCc1ccco1 | 0 | -2 | -4 | 5 | 0 | -1
C/C(=N\NC(=O)c1ccccc1O)c1c(O)n(C2CCCCC2)c(=O)[nH]c1=O | 7 | 19* | -13 | 6 | 1 | -2 | Fam108b inh conf=21*
O=c1[nH]c(=O)n(CCc2ccc(F)cc2)c(O)c1C=NCCCn1ccnc1 | 3 | 0 | 2 | 15 | 2 | -40*
Cc1nc2ccccc2c(=O)n1-c1ccc(Br)cc1[N+](=O)[O-] | 4 | 0 | -6 | 12 | -2 | 1
CCN(CC)C(=O)Cn1cc(/C=C2\C(=O)NC(=O)N(c3ccccc3F)C2=O)c2ccccc21 | -9 | -6 | -3 | 10 | -3 | -64*
O=P(CCl)(Nc1ccccc1)C(Cl)(Cl)Cl (stereo not drawn) | 5 | 4 | 30* | 0 | 2 | 2
Oc1ccc(C[C@H]2NCCc3cc(O)c(O)cc32)cc1O | . | . | . | . | . | -81*
Cc1ccc(N2C(=O)NC(=O)/C(=C\c3cc(C)n(-c4cc(C(=O)O)cc(C(=O)O)c4)c3C)C2=O)cc1 | 0 | 0 | -6 | -6 | -3 | -1
O=P(Nc1ccccc1)(Oc1ccccc1)Oc1ccccc1 | -1 | -3 | -2 | 11 | -3 | 5
NP(=O)(Oc1ccc(Cl)cc1)Oc1ccc(Cl)cc1 | -3 | -1 | 71* | -3 | -5 | 2
Cc1cc(C=C2C(=O)NC(=O)NC2=O)c(C)n1-c1cccnc1 | 6 | -5 | 2 | -6 | 2 | -71*
C=CCN1C(=O)c2ccccc2Sc2ccc(C(=O)N3CCC4(CC3)OCCO4)cc21 | 6 | 4 | -1 | -7 | -1 | -1
CN1C(=O)N(C)C(=O)C2(Cc3cc(NC(=O)c4ccccc4)ccc3N3CCCC32)C1=O (stereo not drawn) | -1 | -4 | -3 | 6 | -6 | 5
Oc1ccccc1-[n+]1c(-c2ccccc2)cc(-c2ccccc2)cc1-c1ccccc1 | -1 | -5 | 2 | -6 | -3 | 4
O=C1NC(=S)N(c2ccc(F)cc2)C(=O)/C1=C/c1ccco1 | 7 | 52* | -17 | 17 | -11 | -94*
COc1ccc(-c2n(-c3ccccn3)c3ccccc3[n+]2-c2ccccn2)cc1 | . | . | . | . | . | -3
Cn1cc(/C=C2\C(=O)NC(=O)N(c3ccccc3)C2=O)c2ccccc21 | 1 | 0 | 0 | -1 | 8 | -82*
CN1/C(=C\C=C2C(=O)NC(=O)NC2=O)C(C)(C)c2ccccc21 | -6 | 1 | 5 | 13 | 1 | -86*
C[C@H]1C(=O)O[C@@H]2CCN3CC=C(COC(=O)[C@](C)(O)[C@]1(C)O)[C@H]23 | 4 | -3 | 5 | -2 | 2 | .
O=C(N/N=C/c1c(O)n(Cc2ccccc2)c(=O)[nH]c1=O)c1ccncc1 | 5 | -2 | -2 | 2 | -1 | -5
C/C(=N\NC(=O)c1ccccc1O)c1c(O)n(Cc2ccccc2)c(=O)[nH]c1=O | 7 | 21* | 4 | 7 | -3 | -2 | Fam108b inh conf=82*;Fam108b inh=0
Cc1ccc(Cl)cc1N1CCN(CCN)CC1 | 7 | 1 | 3 | 6 | 1 | 2
O=C(Cn1cc(C=C2C(=O)NC(=O)NC2=O)c2ccccc21)NCC1CCCO1 (stereo not drawn) | -6 | 4 | 0 | -10 | -5 | -36*
O=c1[nH]c(O)c(/C=C2/C=CC(c3cc(Cl)ccc3Cl)=N2)c(=O)[nH]1 | 5 | 27* | 6 | 17 | 5 | -7 | Fam108b inh conf=20*
SMILES | LYPLA2 inh | Fam108B counter | PME-1 primary | PREPL inh | LYPLA1 counter | MEX-5 binding | others
COc1ccc(OC)c(N2C(=O)NC(=O)/C(=C/c3ccc([N+](=O)[O-])s3)C2=O)c1 | 5 | 46* | 0 | 31 | 1 | -42* | Fam108b inh conf=8
CCCCn1c(O)c(C(=O)/C=C/c2ccc3c(c2)OCO3)c(=O)[nH]c1=O | 4 | 2 | 0 | -3 | 0 | -36*
O=C1NC(=O)C(=Cc2cn(CCOc3ccc4c(c3)OCO4)c3ccccc23)C(=O)N1 | -2 | -57 | 1 | -7 | -2 | -55*
COc1ccc2c(c1O)-c1c(OC)c(OC)cc3c1[C@H](C2)N(C)CC3 | 5 | 6 | 6 | 0 | 7 | .
O=C(COc1ccccc1)N1CCN(CCN2C(=O)c3cccc4cccc(c34)C2=O)CC1 | 16 | 1 | -1 | 8 | 3 | 2
Cc1c(Cl)cccc1N1C(=O)NC(=O)/C(=C\c2cc(C)n(-c3cccc(C(=O)O)c3C)c2C)C1=O | -4 | -2 | -3 | 3 | -1 | -3
COc1ccc(/C=C2/C(=O)NC(=O)N(Cc3ccco3)C2=O)cc1 | 6 | 2 | 1 | 4 | 0 | -81*
O=C1NC(=O)C(Sc2ccccc2[N+](=O)[O-])C(=O)N1 | 2 | 7 | 1 | 5 | -4 | -3
CN1CCCC(C(=O)c2ccc(Cl)cc2)C1 (stereo not drawn) | 1 | 10 | 8 | -11 | 2 | 1
Cn1cccc1/C=C1\C(=O)NC(=O)N(Cc2ccco2)C1=O | . | . | . | . | . | -7
COc1ccc(P2(=O)Nc3ccccc3N2)cc1 | -5 | 6 | 12 | 39 | -4 | -36*
CC(=O)c1ccc2c(c1)C1C(Cl)C(Sc3ccccc3[N+](=O)[O-])CC1C(c1ccccc1[N+](=O)[O-])N2 (stereo not drawn) | -13 | 1 | 86* | -19 | -16 | 4
COc1ccc(OC)c(N2C(=O)CC(=O)NC2=O)c1 | 8 | -1 | -1 | 0 | 0 | 1
CC(=O)CC(C)(C)n1c[n+](C)nn1 | 5 | 3 | -4 | -5 | 2 | 2
CCCN1CCc2cccc3c2[C@H]1Cc1ccc(O)c(O)c1-3 | -13 | -1 | 5 | 17 | -9 | -84*
Cc1ccc(N)c(N)c1 | 3 | . | -3 | -1 | -1 | .
CC1=Nc2ccccc2/C1=C/c1c(O)[nH]c(=O)[nH]c1=O | 5 | -1 | -5 | -10 | -1 | -2
Cc1cccc(NP(=O)(Oc2ccccc2)Oc2ccccc2)c1C | -4 | 0 | 3 | -15 | -1 | -3
COC(=O)C1=C(c2ccc3ccccc3c2)C[C@@H]2CC[C@H]1N2C(=O)NCC1CC1 | 9 | . | 2 | -3 | 5 | .
CC(=O)C1(c2ccccc2)CCNCC1 | 3 | -1 | 5 | -3 | 0 | 2
